PubChem BioAssay AID1159580 (chemical genetic matrix, 2015)
About 2,000 (36%) of roughly 5,500 compounds were called active. Roughly 18% stayed inconclusive and do not appear here. Cut-off read from the data, not from the text of the source: active = normalized growth mostly below about 0.91 (no sharp cut-off); inconclusive = no clear call, values can overlap the other calls; inactive = mostly above about 0.92. This is one part of the list.

Assay: chemical genetic growth profiling, strain panel (AID 1159580);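 note: tested at 20 µM; growth read once vehicle control cultures reached saturation at 30 °C; 1 = growth at the plate median or of vehicle wells; lower values mean less growth of the strain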
Settings: growth OD

Measured: normalized growth

C[C@]12CCC3C(CC[C@]4(O)C[C@@H](O)CC[C@]34C=O)[C@@]1(O)CCC2C1=CC(=O)OC1 (stereo partly specified)
inactive: S. cerevisiae deletion strains, locus YJR066W, strain TOR1, hits give low values 0.934 | S. cerevisiae deletion strains, locus YKL009W, strain mrt4, hits give low values 0.978 | S. cerevisiae deletion strains, locus YKL068W, hits give low values 0.966 | S. cerevisiae deletion strains, locus YKL085W, strain MDH1 (second series), hits give low values 0.978 | S. cerevisiae deletion strains, locus YKL085W, strain MDH1, hits give low values 0.978 | S. cerevisiae deletion strains, locus YKL160W, strain elf1, hits give low values 0.972 | S. cerevisiae deletion strains, locus YKL190W, strain CNB1, hits give low values 0.997 | S. cerevisiae deletion strains, locus YKR001C, strain vps1, hits give low values 0.986 | S. cerevisiae deletion strains, locus YKR026C, strain gcn3, hits give low values 0.988 | S. cerevisiae deletion strains, locus YKR091W, strain srl3, hits give low values 0.981 | S. cerevisiae deletion strains, locus YLL001W, strain dnm1, hits give low values 0.975 | S. cerevisiae deletion strains, locus YLL026W, hits give low values 0.986 | S. cerevisiae deletion strains, locus YLL041C, strain sdh2, hits give low values 0.967 | S. cerevisiae deletion strains, locus YLR027C, strain aat2, hits give low values 0.958 | S. cerevisiae deletion strains, locus YLR039C, strain RIC1, hits give low values 0.975 | S. cerevisiae deletion strains, locus YLR058C, strain SHM2, hits give low values 0.989 | S. cerevisiae deletion strains, locus YLR102C, strain apc9, hits give low values 0.978 | S. cerevisiae deletion strains, locus YLR113W, strain HOG1, hits give low values 0.983 | S. cerevisiae deletion strains, locus YLR221C, strain rsa3, hits give low values 1 | S. cerevisiae deletion strains, locus YLR258W, strain gsy2, hits give low values 0.965 | S. cerevisiae deletion strains, locus YLR262C, strain YPT6 (second series), hits give low values 0.957 | S. cerevisiae deletion strains, locus YLR262C, strain YPT6, hits give low values 0.918 | S. cerevisiae deletion strains, locus YLR268W, strain sec22, hits give low values 0.979 | S. cerevisiae deletion strains, locus YLR320W, strain mms22, hits give low values 1.05 | S. cerevisiae deletion strains, locus YLR330W, strain CHS5, hits give low values 0.983 | S. cerevisiae deletion strains, locus YLR342W, strain FKS1 (second series), hits give low values 1.01 | S. cerevisiae deletion strains, locus YLR342W, strain FKS1, hits give low values 0.976 | S. cerevisiae deletion strains, locus YLR357W, strain rsc2, hits give low values 0.998 | S. cerevisiae deletion strains, locus YLR370C, strain arc18, hits give low values 0.999 | S. cerevisiae deletion strains, locus YLR371W, strain rom2, hits give low values 0.963 | S. cerevisiae deletion strains, locus YLR384C, strain iki3, hits give low values 1 | S. cerevisiae deletion strains, locus YLR418C, strain cdc73, hits give low values 0.95 | S. cerevisiae deletion strains, locus YML016C, strain PPZ1, hits give low values 0.99 | S. cerevisiae deletion strains, locus YML032C, strain rad52, hits give low values 0.976 | S. cerevisiae deletion strains, locus YML120C, strain ndi1, hits give low values 0.954 | S. cerevisiae deletion strains, locus YML124C, strain tub3, hits give low values 0.987 | S. cerevisiae deletion strains, locus YMR058W, strain fet3, hits give low values 0.969 | S. cerevisiae deletion strains, locus YMR078C, strain ctf18, hits give low values 0.965 | S. cerevisiae deletion strains, locus YMR125W, strain sto1, hits give low values 0.96 | S. cerevisiae deletion strains, locus YMR129W, hits give low values 0.982 | S. cerevisiae deletion strains, locus YMR205C, strain PFK2, hits give low values 0.881 | S. cerevisiae deletion strains, locus YMR231W, strain pep5, hits give low values 0.999 | S. cerevisiae deletion strains, locus YMR307W, strain GAS1, hits give low values 0.919 | S. cerevisiae deletion strains, locus YNL067W, strain RPL9B, hits give low values 1.01 | S. cerevisiae deletion strains, locus YNL071W, strain lat1, hits give low values 0.958 | S. cerevisiae deletion strains, locus YNL183C, strain NPR1, hits give low values 0.952 | S. cerevisiae deletion strains, locus YNL209W, strain ssb2, hits give low values 0.974 | S. cerevisiae deletion strains, locus YNL233W, strain BNI4, hits give low values 1.03 | S. cerevisiae deletion strains, locus YNL248C, strain rpa49, hits give low values 0.943 | S. cerevisiae deletion strains, locus YNL250W, strain rad50, hits give low values 0.968 | S. cerevisiae deletion strains, locus YNL271C, strain bni1, hits give low values 0.981 | S. cerevisiae deletion strains, locus YNL298W, strain CLA4, hits give low values 0.964 | S. cerevisiae deletion strains, locus YNL307C, strain MCK1, hits give low values 0.983 | S. cerevisiae deletion strains, locus YNL322C, strain KRE1 (second series), hits give low values 0.975 | S. cerevisiae deletion strains, locus YNL322C, strain KRE1, hits give low values 0.99 | S. cerevisiae deletion strains, locus YNR049C, strain mso1, hits give low values 0.971 | S. cerevisiae deletion strains, locus YNR052C, strain pop2, hits give low values 0.977 | S. cerevisiae deletion strains, locus YOL012C, strain htz1 1.05 | S. cerevisiae deletion strains, locus YOL147C, strain pex11, hits give low values 0.981 | S. cerevisiae deletion strains, locus YOR001W, strain rrp6, hits give low values 1.01 | S. cerevisiae deletion strains, locus YOR061W, strain CKA2, hits give low values 0.963 | S. cerevisiae deletion strains, locus YOR069W, strain VPS5, hits give low values 0.984 | S. cerevisiae deletion strains, locus YOR070C, strain gyp1, hits give low values 0.998 | S. cerevisiae deletion strains, locus YOR080W, strain dia2, hits give low values 0.988 | S. cerevisiae deletion strains, locus YOR083W, strain WHI5, hits give low values 0.939 | S. cerevisiae deletion strains, locus YOR106W, strain vam3, hits give low values 0.9 | S. cerevisiae deletion strains, locus YOR136W, strain idh2, hits give low values 0.981 | S. cerevisiae deletion strains, locus YOR144C, strain elg1, hits give low values 0.985 | S. cerevisiae deletion strains, locus YOR184W, strain ser1, hits give low values 0.975 | S. cerevisiae deletion strains, locus YOR231W, strain MKK1, hits give low values 1 | S. cerevisiae deletion strains, locus YOR265W, strain rbl2, hits give low values 0.975 | S. cerevisiae deletion strains, locus YOR270C, strain vph1, hits give low values 0.997 | S. cerevisiae deletion strains, locus YOR290C, strain snf2, hits give low values 0.894 | S. cerevisiae deletion strains, locus YOR316C, strain cot1, hits give low values 0.982 | S. cerevisiae deletion strains, locus YPL051W, strain arl3, hits give low values 0.995 | S. cerevisiae deletion strains, locus YPL055C, strain LGE1, hits give low values 1 | S. cerevisiae deletion strains, locus YPL078C, strain atp4, hits give low values 0.942 | S. cerevisiae deletion strains, locus YPL106C, strain sse1, hits give low values 0.871 | S. cerevisiae deletion strains, locus YPL240C, strain hsp82, hits give low values 0.988 | S. cerevisiae deletion strains, locus YPL256C, strain CLN2, hits give low values 0.974 | S. cerevisiae deletion strains, locus YPR119W, strain clb2, hits give low values 0.983 | S. cerevisiae deletion strains, locus YPR141C, strain kar3, hits give low values 0.982 | S. cerevisiae deletion strains, locus YPR163C, strain tif3, hits give low values 0.967 | S. cerevisiae deletion strains, locus YPR167C, strain met16, hits give low values 0.975 | S. cerevisiae deletion strains, strain wtn01, hits give low values 1.01 | S. cerevisiae strains, strain wild type, hits give low values 0.981
